Here are results for ten compounds from PubChem BioAssay (NCATS).

Unmarked numbers belong to inactive results. Inconclusive results are not listed. Activity calls are given as the source filed them. Unless noted, calls come from the whole dose curve; as a rule, active = well fitted curve in either direction with a large enough effect (not every such curve was filed as active); inconclusive = small, poorly fitted or top-dose-only effect, or another doubt; inactive = flat fitted curve, though single readings scatter.

Test [1] is described as follows: AP1 Signaling Pathway (AID 357).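 Note: ME-180 reporter cells stimulated with EGF at its EC50 level; % is set by controls: 0 for no effect and ±100 for the full control effect.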 The conditions noted are these: ME-180 (cervical carcinoma) AP-1-bla reporter, EGF-induced, beta-lactamase ratio, 5 h; at 17.2 µM (top of the series) unless noted. In outline:
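Read-out was the 460nm/530nm emission ratio (excitation 405nm) after CCF4 loading for 2.5 hours at room temperature. Cells carried an AP-1-driven beta-lactamase reporter, were stimulated with EC50 EGF plus compound for 5 hours, and AC50 values came from titrations.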

Test [2] deals with Cytochrome P450 1A2 (Homo sapiens) (UniProt P05177). Nature of the test: p450-cyp1a2 (AID 410; calls by dose curve; note: potency is the fitted concentration of half-maximal effect;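 for activity change, negative = inhibition: -100% = full effect of reference inhibitor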). An outline of the steps:
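Human CYP1A2 (20nM) demethylated Luciferin-ME at its Km (100uM) in 100mM KPO4. After 10 min compound preincubation, NADPH regeneration ran the reaction 60 min at room temperature. Luciferin was read by luminescence, normalized to 57 uM furafylline.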

Test [3] can be described thus: Stat Signaling Pathway (AID 446).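 Note: ME-180 cervical cancer cells given 40 pM IL-6 alongside compound; SIE-controlled beta-lactamase reporter measured as 460/530 nm FRET emission ratio; % is set by controls: 0 for no effect and ±100 for the full control effect.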 In outline:
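IL-6/STAT signaling read in ME-180 cells via an SIE beta-lactamase reporter. Stimulus was 40 pM IL-6 (its AC50) for 5 hrs, so both activation and inhibition register.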

Test [4] has as its target Glucocorticoid receptor (Homo sapiens) (UniProt P04150). Put plainly: GR-GFP Redistribution (AID 450;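 active = compounds whose dose series gives a full or clear partial fitted curve of increased nuclear translocation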; note: potency is the fitted concentration of half-maximal effect). The following applies: U2OS GR-GFP nuclear translocation, laser cytometry, 2 h.
The target is the same in test [5]. Nature of the test: GR-EFC Redistribution (AID 451; calls by dose curve; note: potency is the fitted concentration of half-maximal effect). The following applies: CHO-K1 GR-EFC translocation, beta-gal luminescence, 2 h. An outline of the steps: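 Translocation of GR-ED fusion to nuclear EA restores b-gal, read by luminescence after 1 h room-temperature detection. Engineered CHO-K1 biosensor cells, 1,000/well, exposed 2 h at 37 C to titrations up to 46 uM final.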

Test [6] addresses Mitogen-activated protein kinase 10 (Mus musculus) (UniProt Q61831). Put plainly: JNK3 AlphaScreen Assay (AID 530).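 Note: kinase came from lysate of stimulated human HepG2 cells; signal reports phosphorylation of biotinylated GST-cJun 1-79 at Ser73 with 10 µM ATP; % is set by controls: 0 for no effect and ±100 for the full control effect.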 An outline of the steps:
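Room-temperature AlphaScreen kinase assay; pre-activated HepG2 lysate as JNK3 source, biotin-GST-cJun(1-79) substrate, 10 uM ATP, compound 15 min preincubation.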
(In Alpha technology, singlet oxygen from a donor bead excites a nearby acceptor bead.)

Test [7] concerns the target 3',5'-cyclic-AMP phosphodiesterase 4B (Homo sapiens) (UniProt Q07343). Nature of the test: qHTS Assay for Inhibitors of PDE-IV (AID 607; active = well fitted activation curve with a large enough effect in the main read-out, with a control signal flat, not every such curve was filed as active; note: % of control where 0% means no effect). In outline: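 Live HEK293 cells with a modified cyclic nucleotide-gated (CNG) channel report intracellular cAMP via membrane-potential dye fluorescence (ex 535/em 590 nm). Endogenous PDE-IV was targeted. Compounds were tested at up to 22.9 uM final; RO 20-1724 100 uM served as control.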
For orientation: Quantitative high-throughput screening tests each substance at several concentrations.

Test [8] concerns the target Guanine nucleotide-binding protein G(i) subunit alpha-1 (Homo sapiens) (UniProt P63096). Nature of the test: qHTS Assay for Inhibitors of RGS12 GoLoco Motif Activity (Green Fluorophore) (AID 879; active = well fitted curve in the direction sought with a large enough effect; an effect the other way counts as inactive or inconclusive;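 note: 0% = labeled peptide with Gαi1 and full inhibition = labeled peptide alone without protein; negative values mean loss of peptide binding seen as reduced polarization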). In outline: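 Fluorescence polarization assay: 50 nM Gαi1 with 10 nM FITC-labeled RGS12 GoLoco peptide in 10 mM Tris pH 7.5, 150 mM NaCl, 0.1 mM GDP, 0.05% NP40, 10 min at room temperature with compound.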

Test [9] addresses Cytochrome P450 2D6 (Homo sapiens) (UniProt P10635). Nature of the test: qHTS Assay for Inhibitors and Substrates of Cytochrome P450 2D6 (AID 891; active = well fitted curve in the direction sought with a large enough effect; an effect the other way counts as inactive or inconclusive; note: nearly all actives have a fitted effect of over 60% in size; note: potency is the fitted concentration of half-maximal effect). In outline: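 Human CYP2D6 (5 nM) with 30 uM Luciferin-ME EGE (at Km) in 100 mM KPO4, compound preincubated 10 min, then NADPH regeneration system for 60 min at room temperature. Luciferin read by luminescence; normalized to 1.43 uM quinidine.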

Test [10] is described as follows: qHTS Assay for Identification of Small Molecule Antagonists for NFkB Signaling Pathway (AID 895; active = well fitted inhibition curve with a large enough effect in the signal ratio, with a control signal flat, not every such curve was filed as active; the % refers to the signal ratio; note: potency is the fitted concentration of half-maximal effect). In outline: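 Beta-lactamase reporter read-out (460 and 530 nm emission ratio, 405 nm excitation, 2 hrs substrate loading RT) after 5 hr stimulation with 10 pM TNF alpha in compound-treated NFkB-bla ME-180 cells in low-serum medium.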
Test [11] is described as follows: qHTS Assay for Identification of Small Molecule Agonists for Thrombopoietin (TPO) Signaling Pathway (AID 917; active = well fitted curve in the direction sought with a large enough effect; an effect the other way counts as inactive or inconclusive; note: % is set by controls: 0 for no effect and ±100 for the full control effect). In outline: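 We measured Glycoprotein IIb promoter–luciferase output in IL-3-starved Ba/F3 murine cells expressing the human TPO receptor after 24 hrs at 37 C with compounds and 26 pM TPO.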
In test [12] the target is Pyruvate kinase (Leishmania mexicana) (UniProt Q27686). Put plainly: qHTS Validation Assay for Inhibitors of Leishmania Mexicana Pyruvate Kinase (AID 945; active = well fitted curve in the direction sought with a large enough effect; an effect the other way counts as inactive or inconclusive;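 note: 0% = DMSO only neutral control wells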). In outline: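 Luminescent ATP detection (PKLight) after a 1 h room-temperature reaction of 0.2 nM LmPYK E451W mutant with 0.5 mM PEP and 0.1 mM ADP at pH 7.2. Activity is normalized to DMSO-only control wells.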
In test [13] the target is Pyruvate kinase PKM (Homo sapiens) (UniProt P14618). Put plainly: qHTS Assay for Activators of Human Muscle Pyruvate Kinase (AID 954; active = well fitted curve in the direction sought with a large enough effect, not every such curve was filed as active;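 note: 0% = uninhibited enzyme and -100% = no enzyme or full thiadiazolimine inhibition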). An outline of the steps: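 Enzyme was run at intermediate activity so both inhibitors and activators could be detected. ATP formed from ADP and PEP by 0.1 nM human PKM2 during a 1 h room-temperature incubation was quantified by coupled luciferase luminescence.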

Test [14] has as its target Alpha-galactosidase (Coffea arabica) (UniProt Q42656). Put plainly: Counterscreen for Glucocerebrosidase Inhibitors: qHTS Assay for Coffee Bean alpha-Galactosidase at pH 4.5 (AID 957; active = well fitted curve in the direction sought with a large enough effect; an effect the other way counts as inactive or inconclusive;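 note: plate controls were enzyme alone for no effect and no enzyme for full effect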). In outline: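 Green coffee bean enzyme (2 nM final) was incubated with compounds (0.7 nM to 77 uM) and 4-methylumbelliferyl alpha-D-galactopyranoside (80 uM final) in 50 mM citric acid, 0.005% Tween-20, pH 4.5, 20 min at room temperature; AC50 from Hill fits.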
In general terms: A counterscreen serves to expose hits that act by an unwanted route or on another target.

Test [15] concerns the target Alpha-galactosidase A (Homo sapiens) (UniProt P06280). Nature of the test: Counterscreen for Glucocerebrosidase Inhibitors: qHTS Assay for Human alpha-Galactosidase at pH 4.5 (AID 992; active = well fitted curve in the direction sought with a large enough effect; an effect the other way counts as inactive or inconclusive; note: 0% is about no effect). In outline:
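Read-out is 4-methylumbelliferone fluorescence (365 nm excitation, 440 nm emission) after a pH 10 NaOH/glycine stop. Reactions held 2 nM enzyme and 80 uM substrate at pH 4.5 for 20 min at room temperature.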

The target of test [16] is alpha-glucosidase (Oryza sativa, rice) (UniProt Q653V4). Nature of the test: Counterscreen for Glucocerebrosidase Inhibitors: qHTS Assay for Rice alpha-Glucosidase at pH 5.0 (AID 997; active = well fitted curve in the direction sought with a large enough effect; an effect the other way counts as inactive or inconclusive;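 note: 0% = full activity with enzyme and -100% = basal without enzyme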). In outline: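 Rice alpha-glucosidase (4 nM final) with 400 uM 4-methylumbelliferyl-alpha-D-glucopyranoside in citrate buffer pH 5.0, 20 min at room temperature, stopped at pH 10; fluorescence 365/440 nm, compounds 0.7 nM–77 uM, AC50 from Hill fits.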

Test [17] deals with Alpha-galactosidase (Coffea arabica) (UniProt Q42656). Nature of the test: Counterscreen for Glucocerebrosidase Inhibitors: qHTS Assay for Coffee Bean alpha-Galactosidase at pH 5.9 (AID 998; active = well fitted curve in the direction sought with a large enough effect; an effect the other way counts as inactive or inconclusive;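 note: plate controls were uninhibited enzyme for no effect and no-enzyme basal signal for full effect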). In outline:
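Compounds were titrated from 0.7 nM to 77 uM against green coffee bean alpha-galactosidase (2 nM) using 80 uM fluorogenic 4-methylumbelliferyl substrate. After 20 min at room temperature, reactions were stopped at pH 10 and read by fluorescence.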

The nature of test [18]: NFAT Signaling Pathway (AID 444). The following applies: Jurkat NFAT-bla M1, carbachol, beta-lactamase ratio, 5 h; at 17.2 µM (top of the series) unless noted. In outline:
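Read-out: CCF4 FRET ratio (460 nm/530 nm) after 1 h RT dye loading, used for %activity and AC50 from titration series. Cells: Jurkat NFAT-β-lactamase/M1 line, treated with compound plus 1 uM carbachol for 5 h, 37 °C.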

The target of test [19] is Cytochrome P450 2C9 (Homo sapiens) (UniProt P11712). Put plainly: qHTS Assay for Inhibitors and Substrates of Cytochrome P450 2C9 (AID 883; active = well fitted curve in the direction sought with a large enough effect; an effect the other way counts as inactive or inconclusive; note: % is set by controls: 0 for no effect and ±100 for the full control effect; nearly all actives have a fitted effect of over 60% in size). An outline of the steps: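 Turnover of Luciferin-H (100uM, KM) by 10nM human CYP2C9 was measured over 60 min at 37C with NADPH regeneration; inhibitors and some substrates reduce luminescence. Data normalized to sulphaphenazole 57uM.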

For test [20], the target named is Cytochrome P450 2C19 (Homo sapiens) (UniProt P33261). Nature of the test: qHTS Assay for Inhibitors and Substrates of Cytochrome P450 2C19 (AID 899; active = well fitted curve in the direction sought with a large enough effect; an effect the other way counts as inactive or inconclusive; note: % is set by controls: 0 for no effect and ±100 for the full control effect; nearly all actives have a fitted effect of over 60% in size). An outline of the steps:
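Reactions contain 5nM enzyme, 10uM Luciferin-H EGE (KM) and 50mM KPO4; compound preincubates 10 min at 37C, NADPH regeneration starts turnover for 60 min. Luminescence after detection reagent gives activity.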

Sequence of Alpha-galactosidase (Coffea arabica) (Q42656 whole entry, looked up): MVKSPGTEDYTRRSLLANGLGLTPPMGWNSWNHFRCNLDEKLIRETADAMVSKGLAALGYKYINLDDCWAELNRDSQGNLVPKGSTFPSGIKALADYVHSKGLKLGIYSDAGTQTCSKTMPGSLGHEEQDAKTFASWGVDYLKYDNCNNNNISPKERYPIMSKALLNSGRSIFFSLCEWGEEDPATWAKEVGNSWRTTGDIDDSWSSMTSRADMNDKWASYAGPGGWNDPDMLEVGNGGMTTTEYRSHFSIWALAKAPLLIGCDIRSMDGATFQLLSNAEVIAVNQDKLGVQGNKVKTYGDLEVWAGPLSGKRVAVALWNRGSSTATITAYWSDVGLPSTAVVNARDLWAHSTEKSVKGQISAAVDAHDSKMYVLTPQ
Sequence of Cytochrome P450 1A2 (Homo sapiens) (P05177 whole entry, looked up): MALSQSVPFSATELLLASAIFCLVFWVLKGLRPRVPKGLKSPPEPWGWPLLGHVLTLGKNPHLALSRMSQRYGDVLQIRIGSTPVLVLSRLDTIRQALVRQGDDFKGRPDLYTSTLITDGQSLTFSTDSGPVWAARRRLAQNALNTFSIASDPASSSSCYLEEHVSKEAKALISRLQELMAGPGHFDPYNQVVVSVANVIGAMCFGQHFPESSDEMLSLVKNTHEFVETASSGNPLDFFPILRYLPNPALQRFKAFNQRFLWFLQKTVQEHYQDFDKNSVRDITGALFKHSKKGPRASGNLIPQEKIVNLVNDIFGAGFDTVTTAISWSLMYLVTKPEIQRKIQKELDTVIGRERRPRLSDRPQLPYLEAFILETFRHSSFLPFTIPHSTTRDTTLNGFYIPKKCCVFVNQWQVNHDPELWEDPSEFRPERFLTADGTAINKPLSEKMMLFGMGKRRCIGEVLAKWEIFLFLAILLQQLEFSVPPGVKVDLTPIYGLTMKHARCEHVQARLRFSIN
Sequence of Glucocorticoid receptor (Homo sapiens) (P04150 whole entry, looked up, the tested form may be a part): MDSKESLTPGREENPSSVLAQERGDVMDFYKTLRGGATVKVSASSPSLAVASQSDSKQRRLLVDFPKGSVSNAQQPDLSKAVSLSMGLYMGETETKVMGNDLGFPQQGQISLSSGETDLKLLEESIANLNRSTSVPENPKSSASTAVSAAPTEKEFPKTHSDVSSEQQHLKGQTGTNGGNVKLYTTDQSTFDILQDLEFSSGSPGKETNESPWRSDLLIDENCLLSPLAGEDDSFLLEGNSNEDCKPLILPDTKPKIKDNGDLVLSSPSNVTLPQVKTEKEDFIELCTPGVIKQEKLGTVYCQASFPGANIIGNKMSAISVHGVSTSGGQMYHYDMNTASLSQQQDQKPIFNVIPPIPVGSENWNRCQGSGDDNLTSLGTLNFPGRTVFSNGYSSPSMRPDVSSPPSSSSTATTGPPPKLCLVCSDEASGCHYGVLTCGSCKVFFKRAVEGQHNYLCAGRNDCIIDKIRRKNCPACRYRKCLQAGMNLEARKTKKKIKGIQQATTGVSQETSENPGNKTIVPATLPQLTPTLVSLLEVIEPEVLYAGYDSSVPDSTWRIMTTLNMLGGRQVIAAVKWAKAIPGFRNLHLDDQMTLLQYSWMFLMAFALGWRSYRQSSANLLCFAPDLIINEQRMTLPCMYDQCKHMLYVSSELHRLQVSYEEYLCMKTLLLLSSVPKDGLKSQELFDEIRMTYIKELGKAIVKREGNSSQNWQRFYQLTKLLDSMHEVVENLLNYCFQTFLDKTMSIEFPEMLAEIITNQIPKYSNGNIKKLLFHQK
Sequence of 3',5'-cyclic-AMP phosphodiesterase 4B (Homo sapiens) (Q07343 whole entry, looked up): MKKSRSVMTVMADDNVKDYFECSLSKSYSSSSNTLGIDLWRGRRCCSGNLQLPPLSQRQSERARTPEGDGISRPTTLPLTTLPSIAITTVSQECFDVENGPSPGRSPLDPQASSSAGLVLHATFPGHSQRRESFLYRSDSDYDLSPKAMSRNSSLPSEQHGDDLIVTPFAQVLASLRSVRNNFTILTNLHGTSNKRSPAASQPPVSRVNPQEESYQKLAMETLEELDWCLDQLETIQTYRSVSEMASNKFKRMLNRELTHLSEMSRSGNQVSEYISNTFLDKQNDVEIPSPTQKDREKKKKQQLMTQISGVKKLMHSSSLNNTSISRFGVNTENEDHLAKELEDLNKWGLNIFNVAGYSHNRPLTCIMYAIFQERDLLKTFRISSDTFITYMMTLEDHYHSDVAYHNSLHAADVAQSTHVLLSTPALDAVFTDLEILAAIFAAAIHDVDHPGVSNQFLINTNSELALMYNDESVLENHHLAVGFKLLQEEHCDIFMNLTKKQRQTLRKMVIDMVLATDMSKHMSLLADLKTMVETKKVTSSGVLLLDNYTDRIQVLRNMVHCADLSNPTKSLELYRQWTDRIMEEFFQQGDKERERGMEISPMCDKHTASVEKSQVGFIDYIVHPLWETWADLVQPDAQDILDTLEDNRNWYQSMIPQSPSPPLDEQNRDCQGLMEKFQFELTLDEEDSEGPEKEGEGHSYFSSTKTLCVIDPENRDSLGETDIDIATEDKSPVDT
Sequence of Cytochrome P450 2D6 (Homo sapiens) (P10635 whole entry, looked up): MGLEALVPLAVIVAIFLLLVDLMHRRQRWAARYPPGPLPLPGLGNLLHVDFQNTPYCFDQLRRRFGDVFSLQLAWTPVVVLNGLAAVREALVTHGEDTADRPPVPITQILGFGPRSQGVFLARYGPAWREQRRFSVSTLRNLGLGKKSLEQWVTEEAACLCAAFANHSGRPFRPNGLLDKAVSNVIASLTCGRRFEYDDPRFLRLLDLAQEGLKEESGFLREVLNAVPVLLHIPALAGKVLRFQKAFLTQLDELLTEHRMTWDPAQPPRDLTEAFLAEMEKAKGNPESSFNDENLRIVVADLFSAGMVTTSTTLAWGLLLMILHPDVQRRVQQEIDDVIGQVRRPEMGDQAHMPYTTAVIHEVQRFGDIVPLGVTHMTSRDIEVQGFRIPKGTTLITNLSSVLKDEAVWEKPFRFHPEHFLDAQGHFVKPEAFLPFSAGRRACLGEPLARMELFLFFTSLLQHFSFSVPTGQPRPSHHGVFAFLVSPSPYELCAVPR
Sequence of Alpha-galactosidase A (Homo sapiens) (P06280 whole entry, looked up): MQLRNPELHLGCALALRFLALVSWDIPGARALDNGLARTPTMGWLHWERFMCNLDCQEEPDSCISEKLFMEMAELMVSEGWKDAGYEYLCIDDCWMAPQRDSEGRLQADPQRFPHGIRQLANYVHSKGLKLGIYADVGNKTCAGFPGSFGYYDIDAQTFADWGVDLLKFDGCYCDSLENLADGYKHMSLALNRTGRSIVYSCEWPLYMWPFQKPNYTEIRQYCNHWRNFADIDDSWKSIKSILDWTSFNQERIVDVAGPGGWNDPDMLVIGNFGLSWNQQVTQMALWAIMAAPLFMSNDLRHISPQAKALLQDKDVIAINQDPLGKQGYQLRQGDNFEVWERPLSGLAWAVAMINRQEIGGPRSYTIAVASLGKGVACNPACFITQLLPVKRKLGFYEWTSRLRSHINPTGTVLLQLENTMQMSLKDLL
Sequence of Guanine nucleotide-binding protein G(i) subunit alpha-1 (Homo sapiens) (P63096 whole entry, looked up): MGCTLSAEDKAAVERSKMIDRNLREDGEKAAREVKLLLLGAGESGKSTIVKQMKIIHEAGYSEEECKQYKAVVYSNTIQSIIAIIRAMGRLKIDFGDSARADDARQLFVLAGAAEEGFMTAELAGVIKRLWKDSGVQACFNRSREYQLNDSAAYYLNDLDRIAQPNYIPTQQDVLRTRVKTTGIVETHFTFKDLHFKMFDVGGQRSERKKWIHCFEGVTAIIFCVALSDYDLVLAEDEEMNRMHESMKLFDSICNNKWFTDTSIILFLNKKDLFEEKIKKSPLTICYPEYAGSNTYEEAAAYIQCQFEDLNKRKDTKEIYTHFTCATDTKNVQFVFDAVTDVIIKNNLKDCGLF
Sequence of Pyruvate kinase PKM (Homo sapiens) (P14618 whole entry, looked up): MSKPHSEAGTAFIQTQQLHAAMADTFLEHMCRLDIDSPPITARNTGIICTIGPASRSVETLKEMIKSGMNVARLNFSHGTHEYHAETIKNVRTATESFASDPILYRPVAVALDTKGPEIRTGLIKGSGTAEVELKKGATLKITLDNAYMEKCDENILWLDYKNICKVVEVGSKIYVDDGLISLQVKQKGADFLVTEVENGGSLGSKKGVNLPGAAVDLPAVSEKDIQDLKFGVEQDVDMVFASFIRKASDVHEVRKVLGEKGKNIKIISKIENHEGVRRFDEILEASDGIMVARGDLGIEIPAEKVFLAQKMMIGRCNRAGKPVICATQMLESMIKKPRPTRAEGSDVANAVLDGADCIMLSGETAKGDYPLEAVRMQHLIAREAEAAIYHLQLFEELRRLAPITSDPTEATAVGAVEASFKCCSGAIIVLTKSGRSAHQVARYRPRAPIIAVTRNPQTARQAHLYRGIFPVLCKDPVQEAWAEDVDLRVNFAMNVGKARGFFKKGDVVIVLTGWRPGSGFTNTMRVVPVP
Sequence of Pyruvate kinase (Leishmania mexicana) (Q27686 2-499 E452W): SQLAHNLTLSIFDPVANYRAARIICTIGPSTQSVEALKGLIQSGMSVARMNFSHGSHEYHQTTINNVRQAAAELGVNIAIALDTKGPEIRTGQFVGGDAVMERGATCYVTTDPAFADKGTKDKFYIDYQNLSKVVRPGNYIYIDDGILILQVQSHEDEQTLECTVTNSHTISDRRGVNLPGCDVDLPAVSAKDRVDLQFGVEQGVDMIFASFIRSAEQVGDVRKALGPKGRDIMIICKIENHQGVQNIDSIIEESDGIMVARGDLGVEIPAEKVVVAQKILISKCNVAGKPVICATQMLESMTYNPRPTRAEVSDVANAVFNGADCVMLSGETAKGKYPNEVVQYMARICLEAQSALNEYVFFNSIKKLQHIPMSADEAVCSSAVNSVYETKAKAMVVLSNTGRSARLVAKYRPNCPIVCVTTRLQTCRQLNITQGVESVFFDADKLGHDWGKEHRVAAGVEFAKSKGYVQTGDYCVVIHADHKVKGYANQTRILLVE

Take `C[C@H](N[C@@H](C)CCc1ccccc1)[C@H](O)c1ccc(O)cc1`: in test [1], the activity change, negative = inhibition was 10.2% [at 38 µM]. Moreover, the Potency in [2] was 7.94 µM (active); in test [4] it was more than 46 µM; in [5], more than 46 µM; in test [9], 2 µM (active); in test [10], 0.0089 µM [stimulated with 10 pM TNF alpha] (active). In addition, the outcome in [3], in test [6], in test [7], in [11], in test [13] and in test [14] was inactive. The result in test [15], in test [16] and in test [17] was inactive. For the same compound, the Potency entry in test [8] and in [12] was “inactive” each time.

Regarding `COc1ccc(Cn2c(O)c(C=NCCN3CCOCC3)c(=O)[nH]c2=O)cc1`, the activity change, negative = inhibition in [1] was -6.69%; in [18] it was -3.63%. Also, in [3], the result was inactive. The Potency in test [4] is more than 20.6 µM.

As for `C[C@@]12CC[C@H]3[C@@H](CCC4=CC(=O)CC[C@]43C)[C@H]1CCC2=O`, the figures for the activity change, negative = inhibition in test [1] and in test [18] were 2.25% [at 38 µM] and 9.12% [at 38 µM], respectively. Further, the Potency result in test [2], in [19], in test [9] and in test [20] was “inactive” each time. Further, the result in test [3], in test [6] and in test [7] was inactive.

Take `O=c1c(C=NCCN2CCNCC2)c(O)n(C2CCCCC2)c(=O)n1C1CCCCC1`: the activity change, negative = inhibition was 4.2% in [1] and 18.3% in test [18]. Besides, the outcome in [3] was inactive. Also, in test [4], the Potency was more than 20.6 µM.

For `COc1ccc(C(=O)CC2C(=O)N(C)C(=O)N(C)C2=O)cc1`, the activity change, negative = inhibition in test [1] is 8.4%; in [18] it was -29.5%. Besides, the call in [3] was inactive. The Potency in test [4] is more than 20.6 µM.

Consider `CC(C)(C)NC[C@H](O)c1ccccc1Cl`, for which the activity change, negative = inhibition in [1] is -8.82% [at 38 µM]; in test [18] it was -15.3% [at 38 µM]. For the same compound, the Potency entry in [2], in test [8] and in [12] was “inactive” throughout. For the same compound, the compound was called inactive in [3], in test [7], in test [11], in test [13], in test [14] and in [15]. Also, the compound was called inactive in [16] and in test [17]. In addition, the Potency in [4] and in [5] was more than 46 µM each time.

Regarding `CCOC(=O)C1=C(C)OC(N)=C(C(=O)OCC)[C@@]12C(=O)N(CC(N)=O)c1ccccc12`, the activity change, negative = inhibition was 1.68% in [1] and 2.5% in test [18]. Also, the result in test [3] was inactive. Besides, the Potency in [4] is more than 20.6 µM.

`C[N+]1(C)[C@@H]2CC(OC(=O)[C@@H](CO)c3ccccc3)C[C@@H]1[C@H]1O[C@H]12` (stereo not given in full): the figures for the activity change, negative = inhibition in [1] and in test [2] were 0.541% [at 7.69 µM] and -22.8% [at 11.4 µM], respectively. For the same compound, the call in test [3] was inactive. Further, the Potency in [4] was more than 46 µM; in [5], more than 9.22 µM.

As to `O=c1[nH]c(O)c(C=NC2CCN(Cc3ccccc3)CC2)c(=O)[nH]1`, the activity change, negative = inhibition in [1] was 5.09%; in test [18] it was -19.6%. The outcome in test [3] was inactive. Also, the Potency in test [4] was more than 20.6 µM.

For `CCCCNC(=O)Nc1ccc(C(O)(C(=O)OCC)C(F)(F)F)cc1` (stereo not given), the activity change, negative = inhibition in [1] is -5.83%; in test [18], 30%. For the same compound, the call in test [3] was inactive. Further, the Potency in test [4] is more than 20.6 µM.
